These results are taken from PubChem BioAssay (NCATS).

Records with an inconclusive call do not appear. Unmarked numbers belong to inactive results. Calls come from the whole dose curve; as a rule, active = well fitted inhibition curve with a large enough effect; inconclusive = small, poorly fitted or top-dose-only effect; inactive = flat fitted curve, though single readings scatter.

In the assay the target is Aldehyde dehydrogenase, mitochondrial (Homo sapiens) (UniProt P05091). The experiment in a line: qHTS for Inhibitors of the Aldehyde Dehydrogenase Family (ALDH2) Primary screen (AID 2061308).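 Note: plate controls were vehicle for no effect and reference inhibitor for full effect; nearly all actives have a fitted effect of over 55% in size.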 To be noted: ALDH2 enzyme inhibition qHTS, 1536-well; series mostly up to 56 µM; activity change, negative = inhibition: at the top concentration.
Regarding `CC(C)[C@@](O)(c1ccc2cc(OC(F)F)c(OC(F)F)cc2c1)c1cn[nH]n1`, the “activity change, negative = inhibition” value is -18.7%.
Turning to `C[C@H](/C=C/[C@@]1(O)[C@H](C)CC(=O)CC1(C)C)O[C@@H]1O[C@H](CO[C@@H]2OC[C@@H](O)[C@H](O)[C@H]2O)[C@@H](O)[C@H](O)[C@H]1O`, the “activity change, negative = inhibition” value was 8.37% [at 28 µM].
Turning to `Cc1cccc(S(=O)(=O)N2CCC[C@@H]2CCN2CCC(C)CC2)c1`, the “activity change, negative = inhibition” value was -0.352%.
With `C[C@@H]1O[C@@H](O[C@@H]2[C@@H](O)[C@H](O[C@@H]3[C@@H](O)[C@@H](O)[C@H](O[C@H]4[C@H](OC(=O)[C@]56CCC(C)(C)C[C@H]5C5=CCC7[C@@]8(C)C[C@H](O)[C@H](O[C@@H]9O[C@H](C(=O)O)[C@@H](O)[C@H](O)[C@H]9O)[C@@](C)(CO)C8[C@H](O)C[C@@]7(C)[C@]5(C)CC6)OC[C@H](O)[C@@H]4O)O[C@H]3C)OC[C@H]2O)[C@H](O)[C@H](O)[C@H]1O` (some centres undefined), the activity change, negative = inhibition is 10.8% [at 11.2 µM].
Then `C[C@@H]1O[C@@H](O[C@H]2[C@H](OC(=O)[C@]34CCC(C)(C)C[C@H]3C3=CCC5[C@@]6(C)C[C@H](O)[C@H](O[C@@H]7O[C@H](CO)[C@@H](O[C@H]8OC[C@](O)(CO)[C@H]8O)[C@H](O)[C@H]7O)[C@@](C)(CO)C6[C@H](O)C[C@@]5(C)[C@]3(C)C[C@H]4O)OC[C@H](O)[C@@H]2O)[C@H](O)[C@H](O)[C@H]1O[C@@H]1OC[C@@H](O)[C@H](O[C@@H]2OC[C@](O)(CO)[C@H]2O)[C@H]1O` (some centres undefined), with 8.6% [at 11.2 µM]; and `CCCCCCCOc1cc2c(cc1/C(C)=C/c1ccc(C(=O)O)cc1)C(C)(C)CCS2(=O)=O`, with 0.0091%.
As for `C[C@]12CC[C@@H]3c4ccc(O[C@@H]5O[C@H](C(=O)O)[C@@H](O)[C@H](O)[C@H]5O)cc4CC[C@H]3[C@@H]1CCC2=O`, the “activity change, negative = inhibition” value is 0.382%.
The figure for `C/C(=C\CCC(C)C1=CCC2(C)OC3=C(CC12)C(=O)C(O)CC3)CO` (centres undefined) is -11.7%; for `O=C(COc1cccc2c(=O)[nH]ccc12)c1ccccc1` it is -13.6%; for `CSCC1OC(n2cnc3c(=O)[nH]cnc32)C(O)C1O` (centres undefined) it is 12.8%.
The figure for `CC1=CC(=O)C2C(C)(C)CC(O)CC2(C)C1CO` (centres undefined) is -6.33%.
The figure for `CNC(=O)[C@H]1O[C@@H](n2cnc3c(NCc4ccc(N)c(I)c4)ncnc32)[C@H](O)[C@@H]1O` is 0.813% [at 11.2 µM].
`CC#CCn1c(N2CCCC(N)C2)nc2c1c(=O)n(Cc1nc(C)c3ccccc3n1)c(=O)n2C` (centres undefined): the “activity change, negative = inhibition” value is 0.962%.
The figure for `N#Cc1cc(-c2ccnc(Nc3ccc(N4CCOCC4)cc3)n2)ccc1OC1CCOCC1` is 9.57%.
